Data from PubChem BioAssay (NCI).
Compounds without any hit were thinned out: in the full panel of roughly 83,000, 20% have a hit.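 Results are percent growth after 48 hours of single-concentration exposure. 100 means growth as in untreated cells, lower positive values show inhibition; negative values down to -100 show cell death.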 Values without a mark were called inactive. The source made the active and inactive calls. How the source made its calls: active means growth percent below 10; inactive means the rest.

Each compound was assayed on LOX IMVI melanoma (assay: NCI-60 one-dose screen, 48 h (100 = growth as untreated, 0 = no growth, -100 = all killed)). Conditions: 10 µM unless noted.

Row | Structure (SMILES) | growth
1 | O=C(NC(=S)Nc1cccc(NC(=S)NC(=O)c2ccccc2)c1)c1ccccc1 | 71%
2 | COc1cc(C(=O)Nc2ccc(-c3nc4ccccc4[nH]3)cc2)cc(OC)c1OC | 36%
3 | CN(C)c1ccc(N=Cc2ccc(N3CCOCC3)cc2)cc1 | 74.3%
4 | Cc1ccc(C)c(-c2csc(Nc3ccc(C)c(C)c3)n2)c1 | -67.9% (active)
5 | COc1ccc(-c2nsc3c2NC(=O)CC3c2ccsc2)cc1 (centres undefined) | 33.4%
6 | O=C(NCCCN1CCC(N2CCCCC2)CC1)C1=Cc2cc(Br)ccc2OC1 | 31.3%
7 | CN1CCN(Cc2ccc(C(=O)Nc3cncc(C#Cc4cnc5cccnn45)c3)cc2C(F)(F)F)CC1 | 56%
8 | Cc1ccccc1CNC(=O)C1CN(c2ccc(Cl)cc2)N(c2ccc(Cl)cc2)C1=O (centres undefined) | 92.9%
9 | Cc1sc2ncn(CC(=O)Nc3ccc(S(N)(=O)=O)cc3)c(=O)c2c1C | 99%
10 | Fc1cccc(COc2ccc(Nc3ncnc4onc(-c5ccccc5)c34)cc2)c1 | 23.1%
11 | Clc1ncccc1Nc1ccc2nnc(-c3ccncc3)n2n1 | 92.8%
12 | CCc1ccc(CNCC(O)c2ccccc2)cc1 (centres undefined) | 68.7%
13 | COc1ccc2oc(=O)cc(Cn3cc(Cn4cnc5c4c(=O)n(C)c(=O)n5C)nn3)c2c1 | 98.2%
14 | COc1ccc(N(C)c2nc(N)nc3sc4c(c23)CCCC4)cc1 | 22.6%
15 | O=C(NCc1ccccc1)C1CN(c2ccc(Cl)cc2)N(c2ccc(Cl)cc2)C1=O (centres undefined) | 88.4%
16 | COc1ccc(C2NCCc3c2[nH]c2ccccc32)cc1CN1CCN(c2ccc(F)cc2)CC1 (centres undefined) | 2.51% (active)
17 | CNCCNc1nc2ccccc2c2c(=O)c3cccc(OC)c3sc12 | 12.2%
18 | COc1cc(/C=C/C(=O)c2ccc(Cl)cc2)cc(CN2CCCCC2)c1O | 87.4%
19 | COc1ccc(-n2c(C(O)c3ccccc3)nn(CN3CCOCC3)c2=S)cc1 (centres undefined) | 95.4%
20 | O=C(c1nc2ccccc2[nH]1)C1C(c2cccc([N+](=O)[O-])c2)C2CC3CCCCC3N2[C@@]12C(=O)Nc1cc(Cl)ccc12 (some centres undefined) | 19.7%

Row | Structure (SMILES) | growth
21 | NC(CCl)=NCCC[C@H](N)C(=O)O | 96.3%
22 | CCOC(=O)c1ccc2[nH]c(-c3ccccc3)cc(=O)c2c1 | 98.2%
23 | COc1ccc(-c2nsc3c2NC(=O)CC3c2cccc(OC)c2)cc1 (centres undefined) | 50.3%
24 | CCN(CC)CCCNc1ccnc2cc3ccccc3cc12 | 53.9%
25 | Cn1cc([C@@H]2Nc3ccc4[nH]ncc4c3[C@H]3[C@H]4CCC(C4)[C@H]32)c(C(F)(F)F)n1 | 44.2%
26 | CCOC(=O)C1(C(=O)OCC)N=C(c2ccccc2)C=C1c1ccccc1 | 94.9%
27 | COc1ccccc1N1C(=N)S/C(=C\c2ccc(OCc3ccccc3F)cc2)C1=O | 80.1%
28 | O=C(c1ccccc1)N(CCc1ccc(Cl)cc1)C(=S)N(C(=O)c1ccccc1)c1ccccc1 | 81.5%
29 | COc1ccc(Nc2cc(C)nc(NCc3ccccc3)n2)cc1 | -57.5% (active)
30 | COc1ccc(C(=O)C2CC2c2ccc(Cl)cc2)cc1 (centres undefined) | 91.1%
31 | CCOC(=O)c1c2c(c(C)n1Cc1ccc(OC)cc1)-c1oncc1CC2 | 76.6%
32 | Cc1ccc2cc3c(N)c4c(C)ccc(C)c4nc3nc2c1 | -53.8% (active)
33 | O=C1Nc2ccccc2/C1=C/c1ccc[nH]1 | 98.8%
34 | COc1ccc(Cn2cc(Cn3c(=O)c(-c4nc5ccccc5[nH]4)cc4ccccc43)nn2)c(OC)c1OC | 18.9%
35 | CCOc1cc2c(cc1OCC)C(c1cc(C)c(O)c(C)c1)NCC2 (centres undefined) | 99.6%
36 | C=C(C)CCC(C)N1CCC(N2CCC(C(=O)NCCc3ccccc3)CC2)CC1 (centres undefined) | 63.1%
37 | COc1ccc(/C=C2\SC(=Nc3ccccc3)NC2=O)cc1 | -82.9% (active)
38 | CN1C(=O)N(C)C2(c3ccccc3)OC(=S)NC12c1ccccc1 (centres undefined) | 98.7%
39 | O=NN(Cc1cccnc1)C(=O)NC1CCCCC1 | 103%
